High-throughput results as filed in PubChem.
Only some compounds are listed: those with a hit (about 3.5% of all), similar ones and a draw of the others.
Pf apPOL inh = Pf-apPOL DNA polymerase inhibition; inhibition, % at 10 µM; Recombinant Pf-apPOL, molecular beacon fluorescence, 1.5 h; AID 1794808; 210,000 compounds, 0.25% hits
mHTT-CaM PPI inh = inhibitors of human mutant huntingtin-calmodulin interaction. AlphaScreen His-mHTT/GST-CaM binding, luminescence. P42858. inhibition, % at 15 µM. 190,000 compounds, 3.6% hits. AID 1671202;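 note: 0% = both proteins with DMSO and 100% = one protein alone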
Target sequence (P42858 whole entry, looked up, stated change not applied): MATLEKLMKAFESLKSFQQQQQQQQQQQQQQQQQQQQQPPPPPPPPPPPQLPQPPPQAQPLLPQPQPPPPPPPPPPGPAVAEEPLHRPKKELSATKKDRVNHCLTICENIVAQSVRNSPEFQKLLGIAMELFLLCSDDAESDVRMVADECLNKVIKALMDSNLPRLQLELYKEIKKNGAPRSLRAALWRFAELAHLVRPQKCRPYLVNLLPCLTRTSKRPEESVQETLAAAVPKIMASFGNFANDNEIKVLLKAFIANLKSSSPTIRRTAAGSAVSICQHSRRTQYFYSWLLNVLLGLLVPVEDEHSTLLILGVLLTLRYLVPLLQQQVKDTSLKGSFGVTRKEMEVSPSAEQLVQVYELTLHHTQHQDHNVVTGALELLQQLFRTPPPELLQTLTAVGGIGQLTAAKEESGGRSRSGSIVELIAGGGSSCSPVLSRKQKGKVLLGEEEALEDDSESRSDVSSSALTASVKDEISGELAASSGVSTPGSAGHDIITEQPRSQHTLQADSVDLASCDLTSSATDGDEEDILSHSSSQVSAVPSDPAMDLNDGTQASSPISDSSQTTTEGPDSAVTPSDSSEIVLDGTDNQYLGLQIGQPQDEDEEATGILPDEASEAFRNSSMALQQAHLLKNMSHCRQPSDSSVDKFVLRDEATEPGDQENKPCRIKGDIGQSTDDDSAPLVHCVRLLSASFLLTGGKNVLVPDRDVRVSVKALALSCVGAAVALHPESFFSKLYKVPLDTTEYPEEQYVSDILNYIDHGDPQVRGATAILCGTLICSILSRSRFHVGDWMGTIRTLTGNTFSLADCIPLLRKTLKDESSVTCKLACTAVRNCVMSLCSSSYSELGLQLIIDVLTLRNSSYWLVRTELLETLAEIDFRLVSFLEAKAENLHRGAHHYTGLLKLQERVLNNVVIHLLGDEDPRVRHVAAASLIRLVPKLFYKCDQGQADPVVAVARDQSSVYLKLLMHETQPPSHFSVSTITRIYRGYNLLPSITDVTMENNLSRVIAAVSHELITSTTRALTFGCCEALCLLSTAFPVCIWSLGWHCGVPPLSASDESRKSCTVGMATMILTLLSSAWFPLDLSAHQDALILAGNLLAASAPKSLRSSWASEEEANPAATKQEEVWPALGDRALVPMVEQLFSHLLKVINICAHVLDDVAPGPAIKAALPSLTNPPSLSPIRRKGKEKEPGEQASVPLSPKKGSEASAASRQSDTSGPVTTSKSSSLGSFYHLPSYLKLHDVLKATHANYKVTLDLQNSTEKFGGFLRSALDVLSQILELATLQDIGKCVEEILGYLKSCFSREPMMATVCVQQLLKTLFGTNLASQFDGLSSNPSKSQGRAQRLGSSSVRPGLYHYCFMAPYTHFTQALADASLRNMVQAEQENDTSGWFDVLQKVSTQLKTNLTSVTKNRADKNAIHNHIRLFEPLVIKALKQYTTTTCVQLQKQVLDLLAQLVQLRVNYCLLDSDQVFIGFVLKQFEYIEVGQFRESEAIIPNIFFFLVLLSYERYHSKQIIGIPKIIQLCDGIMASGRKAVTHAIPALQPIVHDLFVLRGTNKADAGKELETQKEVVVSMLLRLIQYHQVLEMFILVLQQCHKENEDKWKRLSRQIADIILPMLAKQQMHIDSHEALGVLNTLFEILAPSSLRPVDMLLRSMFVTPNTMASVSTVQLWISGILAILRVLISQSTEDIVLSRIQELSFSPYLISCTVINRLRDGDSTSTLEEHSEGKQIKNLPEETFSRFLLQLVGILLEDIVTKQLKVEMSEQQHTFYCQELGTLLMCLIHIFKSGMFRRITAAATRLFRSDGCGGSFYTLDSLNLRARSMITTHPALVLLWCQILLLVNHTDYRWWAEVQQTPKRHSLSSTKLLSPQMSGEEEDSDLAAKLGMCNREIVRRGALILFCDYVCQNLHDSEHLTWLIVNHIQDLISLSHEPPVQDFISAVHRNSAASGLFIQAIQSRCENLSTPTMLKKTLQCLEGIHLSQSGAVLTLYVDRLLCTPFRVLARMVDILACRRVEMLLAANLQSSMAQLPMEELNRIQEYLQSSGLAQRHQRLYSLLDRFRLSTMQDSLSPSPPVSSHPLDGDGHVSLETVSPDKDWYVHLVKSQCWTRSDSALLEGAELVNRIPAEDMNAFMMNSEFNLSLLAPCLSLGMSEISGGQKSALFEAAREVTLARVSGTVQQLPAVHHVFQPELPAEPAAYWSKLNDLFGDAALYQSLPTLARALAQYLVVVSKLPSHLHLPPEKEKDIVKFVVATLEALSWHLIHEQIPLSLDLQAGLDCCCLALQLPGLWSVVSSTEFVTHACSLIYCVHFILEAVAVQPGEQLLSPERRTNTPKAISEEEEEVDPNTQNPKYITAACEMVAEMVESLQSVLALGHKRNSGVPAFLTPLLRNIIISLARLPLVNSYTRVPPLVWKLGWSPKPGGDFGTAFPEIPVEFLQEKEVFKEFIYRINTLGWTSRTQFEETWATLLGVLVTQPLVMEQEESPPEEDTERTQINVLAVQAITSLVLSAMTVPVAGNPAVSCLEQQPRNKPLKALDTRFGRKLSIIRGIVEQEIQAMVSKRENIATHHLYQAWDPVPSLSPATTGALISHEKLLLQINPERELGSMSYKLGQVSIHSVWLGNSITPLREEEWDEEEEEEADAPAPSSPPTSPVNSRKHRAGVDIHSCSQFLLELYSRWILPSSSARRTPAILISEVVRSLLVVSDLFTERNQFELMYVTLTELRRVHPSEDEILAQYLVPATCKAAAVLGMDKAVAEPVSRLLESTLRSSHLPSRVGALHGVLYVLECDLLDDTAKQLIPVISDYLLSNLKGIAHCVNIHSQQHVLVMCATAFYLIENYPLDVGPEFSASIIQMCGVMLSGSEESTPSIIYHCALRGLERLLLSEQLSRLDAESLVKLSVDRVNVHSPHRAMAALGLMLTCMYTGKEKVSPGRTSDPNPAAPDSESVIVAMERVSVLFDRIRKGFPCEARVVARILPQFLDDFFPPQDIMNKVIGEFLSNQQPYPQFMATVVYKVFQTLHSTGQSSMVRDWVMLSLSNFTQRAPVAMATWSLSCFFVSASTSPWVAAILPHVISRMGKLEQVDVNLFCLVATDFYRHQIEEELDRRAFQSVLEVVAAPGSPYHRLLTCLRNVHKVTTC
An asterisk follows results filed as active; . = not tested or not shown; ! = a repeat was not active. Cut-off read from the data, not from the text of the source: active = inhibition above about 50%; inactive = the rest.

SMILES | Pf apPOL inh | mHTT-CaM PPI inh
COc1nc(Nc2cc(Cl)ccc2OC)nc(OC)n1 | 2 | -3
CSc1nc(C2CC2)cc(-c2ccco2)c1C#N | -4 | 5
O=C(NCc1ccc(N2CCOCC2)nc1)c1ccccc1Cl | 2 | -11
Cc1ccccc1C(=O)Nc1nnc(Cc2ccccc2F)s1 | 1 | 1
CC1=NOC(=O)/C1=C/c1ccc(OCc2ccccc2F)c(Cl)c1 | -9 | 2
COCCN1COc2ccc3cc(-c4ccc(OC)c(OC)c4)c(=O)oc3c2C1 | -7 | -6
CCNC(=O)C1Cc2ccc(OC)cc2N2CCN(c3ccc(OC)cc3)CC12 (stereo not drawn) | -3 | 17
O=C(c1ccccc1)N1CCC(CCNS(=O)(=O)c2ccc(F)cc2F)CC1 | 3 | 50*
COc1ccccc1NC(=O)Nc1nnc(C23CC4CC(CC(C4)C2)C3)s1 | -13 | -3
O=C(c1ccc(N2CCC3(CC2)OCCO3)c([N+](=O)[O-])c1)N1CCOCC1 | -2 | 1
Cc1ccc(C2CC(c3ccc(F)cc3)n3nnnc3N2)cc1C (stereo not drawn) | 4 | 13
O=[N+]([O-])c1ccc(-c2csc(Nc3ccc(Oc4ccccc4)cc3)n2)cc1 | -2 | 60*
CN(C)c1ccc(C(NC(=O)Cc2ccccc2)c2ccc3cccnc3c2O)cc1 (stereo not drawn) | 0 | 41
Cc1cc(=O)n2ccc([N+](=O)[O-])c(O)c2n1 | -86 | 7
Cc1ccc(C(=O)Nc2c3c(nn2C(C)(C)C)CSC3)cc1[N+](=O)[O-] | 4 | 29
COCc1cccc(NC2(c3ccccc3)C(=O)c3ccccc3C2=O)c1 | -1 | 45
Cc1ccc(O)c(-c2cc(-c3ccccc3)n[nH]2)c1 | -3 | 74*
COc1ccc(-n2ncc3c(Nc4cccc(F)c4)ncnc32)cc1 | 2 | 7
O=C1C(NS(=O)(=O)c2ccccc2)=CC(=NS(=O)(=O)c2ccc(F)cc2)c2ccccc21 | -5 | 5
O=C(O)C1Cc2c([nH]c3ccccc23)C(c2cc(Br)ccc2O)N1 (stereo not drawn) | -3 | 57*
Cc1cc2nc(SCC(=O)c3ccc(Cl)cc3)[nH]c2cc1C | -12 | 5
COc1ccc(NC(=O)C2CC(=O)N(c3ccc4c(c3)CCN4C(=O)C3CC3)C2)cc1 (stereo not drawn) | -3 | -2
O=C1CCc2cc(NC(=O)c3ccc(OC(F)(F)F)cc3)ccc2N1 | -11 | 2
COc1ccc(OC)c(S(=O)(=O)n2nnc3cc(Cl)ccc32)c1 | -10 | 100*
Cc1cc(C)cc(C(=O)NCc2[nH]nc3ccccc23)c1 | -2 | -1
SMILES | Pf apPOL inh | mHTT-CaM PPI inh
Oc1ccccc1-c1cc(-c2ccc(Br)cc2)n[nH]1 | -3 | 35
COc1ccccc1C1CC(c2cc(F)ccc2O)=NN1 (stereo not drawn) | -1 | 40
Nc1ccccc1Nc1c([N+](=O)[O-])c(=O)oc2ccccc12 | 0 | 71*
Cc1c(Cl)c([N+](=O)[O-])nn1CCCC(=O)N(Cc1ccccc1)Cc1ccccc1 | -6 | 84*
O=[N+]([O-])c1cc(Oc2ccc3c(c2)CCC3)cc(-n2cnnn2)c1 | . | 51*
Cc1cc(N2CCN(C(=O)c3cccs3)CC2)c(F)cc1[N+](=O)[O-] | 3 | 5
NC(=O)C1CCN(CC(=O)N2N=C(c3ccc(F)cc3)CC2c2ccccc2)CC1 (stereo not drawn) | 4 | 16
Fc1cccc(-c2nc(-c3cn(-c4cccc(F)c4)nn3)no2)c1 | -2 | -8
Cc1ccc(NC(=O)c2ccc(C)nc2C2CCN(C(=O)C3CC3)CC2)cc1 | -4 | 19
CCNCCNC(=O)c1c(O)c2cc(F)cc3c2n(c1=O)C(C)CC3 (stereo not drawn) | -66 | 98*
COc1cc(-c2nc3ccccn3c2N=Cc2ccccc2)ccc1O | -6 | 38
C=CCn1c(SCC(=O)Nc2ccc(OC)cc2)nnc1C(c1ccccc1)c1ccccc1 | 97* | 17
Cc1ccc([C@H]2C[C@@H](O)[C@H](n3cc(COC(=O)c4ccccc4)nn3)CN2Cc2cccs2)cc1 | 2 | 1
CCOC(=O)c1cccc(NC(=O)N2CC(CC)Oc3ccccc32)c1 (stereo not drawn) | -3 | -19
O=C(Nc1ccc([N+](=O)[O-])cc1)C1C(c2ccccc2)C1(Cl)Cl (stereo not drawn) | -8 | 94*
O=[N+]([O-])c1ccc(CSc2cccc3cccnc23)cc1 | -5 | 63*!
COCCn1cc2c3c(cccc31)CN(C(=O)Nc1cccc(F)c1)CC2 | 1 | 3
Cc1ccc(NCC(O)Cn2c(C)c(C)c3ccccc32)cc1 (stereo not drawn) | 0 | 45
Cc1cccc(C)c1NC(=O)CN1CCC2(CC1)N=C(c1ccc(F)cc1)C(=O)N2 | -2 | 8
CC1CCC(C(C)C)C(=O)/C1=C/c1ccc(NC(=O)CCC(=O)O)cc1 (stereo not drawn) | -5 | 20
CC(C)C(=O)N1CCc2c(nc3cc(-c4ccccc4Cl)[nH]n3c2=O)C1 | -1 | 12
COc1cccc(C(=O)N2CCCN(c3cc(-c4ccc5c(c4)OCO5)[nH]n3)CC2)c1 | 0 | 15
Cc1ccc(CN2CCCC(c3n[nH]c(C4CC4)n3)C2)o1 (stereo not drawn) | -2 | 12
COc1cc(C=O)cc(Cl)c1OCc1cccc(F)c1 | -14 | -74
O=S(=O)(NCC1(c2ccc(F)cc2)CCOCC1)c1ccc(Br)s1 | -4 | -2
SMILES | Pf apPOL inh | mHTT-CaM PPI inh
CCCCCCN1C[C@H](n2cc(C3CC3)nn2)[C@@H](O)C[C@@H]1c1ccc(OC)cc1 | -3 | 98*
COc1ccc(NC(=O)N2CCC3(CC2)Nc2cc(F)ccc2-n2cccc23)c(OC)c1 | -1 | 61*
COc1ccc(OC)c(S(=O)(=O)N2CCC3(C2)C(=O)Nc2ccccc23)c1 (stereo not drawn) | -4 | 99*
COc1ccccc1Nc1nc(-c2c(C)nc3cc(C)ccn23)cs1 | -1 | 76*
O=C(NCCc1c[nH]c2ccccc12)C1CCc2nc(N3CCCC3)ncc2C1 (stereo not drawn) | -3 | 54*
COc1ccc(NC(=O)N2CCc3[nH]cnc3C2c2ccccn2)cc1OC (stereo not drawn) | -7 | 91*
O=S(=O)(c1cccn2cnnc12)N(Cc1cccc(F)c1)c1ccc(F)cc1 | 42 | 51*
COc1ccc(N2CC(CNS(=O)(=O)c3ccc4c(c3)CCCC4)CC2=O)cc1 (stereo not drawn) | -6 | 14
O=C1c2ccccc2C(=O)c2c1oc1c3c(ccc21)OCN(C1CCCC1)C3 | 50 | 78*
COC(=O)CNC(=O)NCCC1CCN(S(=O)(=O)c2ccc(C)cc2)CC1 | -5 | 39
Cn1c(=O)c2c(ncn2CC(=O)Nc2ccc(S(N)(=O)=O)cc2)n(C)c1=O | -2 | -10
Oc1ccccc1N=Cc1cc(Br)cc(Br)c1O | -4 | 55*
CCCC1c2ccc(C)n2CCN1C(=O)Nc1cccc(Cl)c1 (stereo not drawn) | 6 | 28
Cc1ccc(-n2cc3c(c2-c2ccccc2)c(=O)n(C)c(=O)n3C)cc1 | 5 | 22
COc1ccc(Cc2[nH]n3c(=O)cc(-c4ccc([N+](=O)[O-])cc4)nc3c2-c2ccccc2)cc1 | 6 | 71*
COc1cc(CN2CCCCC2C)cc(Br)c1O (stereo not drawn) | 2 | 0
CS(=O)(=O)c1ccc2nc(N3CCN(S(C)(=O)=O)CC3)sc2c1 | -7 | -13
O=C(c1ccc(Br)cc1)N1CCN(c2cccc(Cl)c2)CC1 | -2 | 7
